Here are results for 31 compounds from PubChem BioAssay (NCATS).

The structures appear in SMILES notation. Where “and” joins values, the source holds several entries; their conditions need not be identical. Identical values can stand only once. Inconclusive results are not listed. Unmarked numbers belong to inactive results. Calls of active or inactive are those of the source. Calls come from the whole dose curve; as a rule, active = well fitted cell-killing curve with a large enough effect; inconclusive = small, poorly fitted or top-dose-only effect, or effect the other way; inactive = no such curve, though single readings can be large or run the other way.

A short description of experiment [1]: Viability qHTS for spleen associated tyrosine kinase inhibitor (SYKi) naive MV4-11 cells (AID 1963823). Note: nearly all actives have a fitted effect of over 40% in size. The method, boiled down: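 CellTiter-Glo luminescence, 10 min room-temperature incubation, gave viability. Cells: naive MV4-11 (500/well), treated 72 hr at 37 C, 5% CO2.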
A general note: In qHTS, concentration-response curves come from the screen itself.

The nature of experiment [2]: Viability qHTS for spleen associated tyrosine kinase inhibitor (SYKi) drug resistant MV4-11 cells (AID 1963824). Note: nearly all actives have a fitted effect of over 35% in size. The method, boiled down: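 SYK inhibitor-resistant MV4-11 AML cells, 500 per well, added to predispensed compounds and incubated 72 hr at 37 C, 5% CO2. Viability measured by CellTiter-Glo luminescence after 10 min at room temperature.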
Potency is the fitted concentration of half-maximal effect.

`COc1cc(CCc2ccc(OCC=C(C)C)cc2)cc(OC)c1OC`: the results for the Potency in experiment [1] and in experiment [2] were 14.3 µM (active) and 5.7 µM (active), respectively.
For `COC(=O)c1cc(OC)c(O[C@@H]2O[C@@H](C)[C@H](O)[C@@H](O)[C@H]2O)c(OC)c1`, the Potency entry in experiment [1] and in experiment [2] was “inactive” each time.
For the compound `C/C(=C/CO)CC[C@H]1[C@]2(C)C[C@H](O)CC(C)(C)[C@H]2CC[C@]1(C)O`, the Potency result in experiment [1] and in experiment [2] was “inactive” in each case.
Turning to `C[C@@H]1O[C@@H](OC2C(O[C@H]3[C@H](O[C@H]4CC[C@@]5(C)C(CC[C@]6(C)C5CC=C5C7CC(C)(C)CC(O)[C@]7(C)CC[C@]56C)C4(C)C)O[C@H](C(=O)O)[C@@H](O)[C@@H]3O)OC(CO)C(O)C2O)[C@H](O)[C@H](O)[C@H]1O` (some centres not stated), in experiment [1], the viability (% of control) was 84.2% [at 9.25 µM]. Further, the viability, % of control in experiment [2] was 97.3% [at 9.25 µM].
For `CC(C)=CCC/C(C)=C/CC/C(C)=C/COC1OC(COC2OCC(OC3OCC(O)C(O)C3O)C(O)C2O)C(O)C(OC2OC(C)C(OC3OC(C)C(OC4OCC(OC5OC(C)C(O)C(O)C5O)C(O)C4O)C(O)C3O)C(O)C2O)C1O` (configuration not stated), in that order: 70.7% [at 9.25 µM] and 96.7% [at 9.25 µM].
As to `CC1COC2(OC3CC4C5CC(O[C@@H]6O[C@H](C)[C@@H](O[C@@H]7O[C@@H](C)[C@H](O)[C@@H](O)[C@H]7O)[C@H](O)[C@H]6O)C6CC(O)CCC6(C)C5CCC4(C)C3C2C)C(O)C1` (some centres not stated), the Potency result in experiment [1] and in experiment [2] was “inactive” in each case.
With `COC(=O)C1=C[C@@H](O)[C@@H](O)[C@H](O[C@@H]2O[C@H](COC(=O)/C=C/c3ccccc3)[C@@H](O)[C@H](O)[C@H]2O)C1`, the Potency result in experiment [1] and in experiment [2] was “inactive” each time.
Regarding `Cc1cc(C)c(CNC(=O)c2cc(-c3ccc(N4CCN(C)CC4)nc3)cc3c2c(C)cn3C(C)C)c(=O)[nH]1`, the Potency in experiment [1] was 13.2 µM (active) and 18.6 µM (active); in experiment [2], 14.8 µM (active) and 16.6 µM (active).
In the case of `CCCC(NC(=O)/C(C#N)=C/c1cccc(Br)n1)c1ccccc1` (configuration not stated), the Potency in experiment [1] was 13 µM (active); in experiment [2], 9.2 µM (active).
With `C=C(C)C1CCC(C)C12CC(O)C1(C)OC1C2OC(=O)C(N)CCC(=O)O` (configuration not stated), the Potency result in experiment [1] and in experiment [2] was “inactive” each time.
On to `CC1=CC(=O)C[C@H]2[C@@H]1CC[C@@H](C)[C@]21CO[C@H](c2ccoc2)C1=O`, for which the Potency result in experiment [1] and in experiment [2] was “inactive” throughout.
Turning to `COc1c2c(c(C)c3c1C(=O)OC3)OC1(C)CC(O)C34OC(OC)(CC(OC(C)=O)C3(C)C1C2)OC4(C)C` (configuration not stated), the Potency result in experiment [1] and in experiment [2] was “inactive” in each case.
For `CC1(C)C2CC[C@]3(C)C(C(=O)C=C4[C@H]5C[C@@](C)(C(=O)O)CC[C@]5(C)CC[C@]43C)[C@@]2(C)CC[C@@H]1O` (some centres not stated), the Potency entry in experiment [1] and in experiment [2] was “inactive” throughout.
`C[C@@H]1O[C@@H](O[C@@H]2[C@@H](O)[C@@H](O[C@]3(CO)O[C@H](CO)[C@@H](O)[C@@H]3OC(=O)/C=C/c3ccc(O)cc3)O[C@H](CO)[C@H]2OC(=O)/C=C/c2ccc(O)cc2)[C@H](O)[C@H](O)[C@H]1O[C@@H]1O[C@@H](C)[C@H](O[C@@H]2OC[C@](O)(CO)[C@H]2O)[C@@H](O)[C@H]1O`: the viability (% of control) in experiment [1] is 90% [at 9.25 µM]. Further, the viability, % of control in experiment [2] was 102% [at 9.25 µM].
For `CC(C)=CCC[C@](C)(O[C@@H]1O[C@H](CO[C@@H]2O[C@@H](CO)[C@H](O)[C@H]2O[C@@H]2OC[C@@H](O)[C@H](O)[C@H]2O)[C@@H](O)[C@H](O)[C@H]1O)[C@H]1CC[C@]2(C)[C@@H]1[C@H](O)CC1[C@@]3(C)CC[C@H](O[C@@H]4O[C@H](CO)[C@@H](O)[C@H](O)[C@H]4O[C@@H]4O[C@H](CO)[C@@H](O)[C@H](O)[C@H]4O)C(C)(C)C3CC[C@]12C` (some centres not stated), in that order: 94.1% [at 9.25 µM] and 92.9% [at 9.25 µM].
On to `CC(=O)OC[C@]12[C@H](OC(C)=O)C(=O)[C@@H]3[C@@H](OC(C)=O)[C@@]14O[C@@]3(C)COC(=O)c1cccnc1[C@@H](C)[C@H](C)C(=O)O[C@@H]([C@H](O)[C@@H]2OC(C)=O)[C@]4(C)O`, for which the Potency result in experiment [1] and in experiment [2] was “inactive” throughout.
For `CCN1CCN(Cc2ccc(NC(=O)c3ccc(C)c(Oc4ccnc5[nH]ccc45)c3)cc2C(F)(F)F)CC1`, the Potency in experiment [1] is 0.0255 µM (active); in experiment [2], 0.0718 µM (active).
For `O=S(=O)(NC1CCNCC1)c1cc(S(=O)(=O)c2ccccc2)ccc1C(F)(F)F`, in that order: “inactive” and “inactive”.
`C=C(C)C(=O)O[C@H]1[C@H]2C(=C)C(=O)O[C@@H]2C[C@@H](C)[C@@H]2O[C@@H]2C(=O)[C@](C)(O)[C@@H]1OC(C)=O`: the Potency in experiment [1] was 2 µM (active); in experiment [2], 1.59 µM (active).
For `C=C1CCC2C(C)(C(=O)O)CC(O)CC2(C)C1CC/C(C)=C/C(=O)O` (configuration not stated), in that order: “inactive” and “inactive”.
In the case of `C/C=C/C=C/C=C/C(=O)O[C@@H]1[C@@H](OC)C2=C(C(=O)N(C(CCC(=O)O)C(=O)O)C2)[C@@]2(C)CCCC(C)(C)[C@H]12` (some centres not stated), the Potency result in experiment [1] and in experiment [2] was “inactive” in each case.
On to `CC(C)=C1CC2[C@](C)(CC[C@@H](OC(=O)C3(C)OC3C)[C@@]2(C)O)CC1=O` (some centres not stated), for which the Potency entry in experiment [1] and in experiment [2] was “inactive” in each case.
As to `CNc1ccc([N+](=O)[O-])c(Nc2ccc3[nH]ncc3c2)n1`, the Potency in experiment [1] was 2.59 µM (active); in experiment [2], 5.8 µM (active).
For `COC(=O)c1cc(OC)cc(OC)c1C(=O)c1c(OC)cc2c(c1O)C1CCCC(C)(O2)O1` (configuration not stated), in that order: “inactive” and 7.09 µM (active).
For `COc1cc(O)c2c(c1)C1OC1C[C@H](O)[C@H](O)C(=O)/C=C\C[C@H](C)OC2=O` (some centres not stated), in that order: 3.26 µM (active) and 4.61 µM (active).
On to `COc1cc(C(O)C(CO)Oc2ccc(CCCO[C@@H]3O[C@@H](C)[C@H](O)[C@@H](O)[C@H]3O)cc2OC)ccc1O` (some centres not stated), for which the Potency entry in experiment [1] and in experiment [2] was “inactive” each time.
Consider `CC(C)(O)/C=C1/C(=O)C(C)(C)C(=O)C(C)(C)C1(O)O[C@@H]1O[C@H](COC(=O)c2cc(O)c(O)c(O)c2)[C@@H](O)[C@H](O)[C@H]1O` (some centres not stated), for which the Potency entry in experiment [1] and in experiment [2] was “inactive” each time.
As to `CC(C)(O)CC(CO)NC(=O)CC(O)CC(=O)Cc1ccccc1` (configuration not stated), the Potency result in experiment [1] and in experiment [2] was “inactive” in each case.
In the case of `C[C@@H]1O[C@@H](O[C@@H]2[C@@H](O)[C@H](O[C@H]3[C@H](O[C@H]4CC[C@@]5(C)C(CC[C@]6(C)C5CC=C5[C@@H]7CC(C)(C)CC[C@]7(C(=O)O[C@@H]7O[C@H](CO)[C@@H](O)[C@H](O)[C@H]7O[C@@H]7O[C@@H](C)[C@H](O[C@@H]8O[C@@H](C)[C@H](O)[C@@H](O)[C@H]8O)[C@@H](O)[C@H]7O)CC[C@]56C)[C@@]4(C)CO)O[C@H](C(=O)O)[C@@H](O)[C@@H]3O)O[C@H](CO)[C@H]2O)[C@H](O)[C@H](O)[C@H]1O` (some centres not stated), in experiment [1], the viability (% of control) was 94% [at 9.25 µM]. Besides, in experiment [2], the viability, % of control was 108% [at 9.25 µM].
`CC1=CC(=O)C(=C(C)C)CC2C(C)(O)CCC12O` (configuration not stated): the Potency result in experiment [1] and in experiment [2] was “inactive” each time.
Consider `Fc1ccc(C2CCNC[C@H]2COc2ccc3c(c2)OCO3)cc1` (some centres not stated), for which the Potency in experiment [1] is 16.4 µM (active); in experiment [2], 9.2 µM (active).
